AID504770: growth inhibition of E. coli YBA685, primary screen, V. cholerae RctB inhibitors; AID 504770, 2011; E. coli YBA685 rctB-dependent plasmid, OD600 growth, 3 h; active compounds read low; z-score (test concentration not listed); 130,000 tested, 0.27% active; in the data active = z-score below about -2, passing the limit was not always enough
MbtI inh: MbtI salicylate synthase inhibitors, primary screen, biochemical, fluorescence intensity | purified MbtI enzyme, fluorescence intensity read-out | inhibition, % (no concentration beside the values) | 100,000 tested, 0.89% active | AID 493033, 2011; in the data active = inhibition mostly above about 56%, no sharp cut-off; inactive = mostly below about 77%
Polio RdRp inh: poliovirus RdRp elongation inhibitors, primary screen, biochemical, fluorescence polarization, total intensity; 150,000 tested, 0.66% active; poliovirus polymerase elongation; active compounds read low; Genome polyprotein (Poliovirus type 1 (strain Mahoney)), P03300; % elongation, % (compound at 16.7 µg/mL); in the data active = % elongation below about 90%
Target sequence (P03300 1749-2209 limits assumed): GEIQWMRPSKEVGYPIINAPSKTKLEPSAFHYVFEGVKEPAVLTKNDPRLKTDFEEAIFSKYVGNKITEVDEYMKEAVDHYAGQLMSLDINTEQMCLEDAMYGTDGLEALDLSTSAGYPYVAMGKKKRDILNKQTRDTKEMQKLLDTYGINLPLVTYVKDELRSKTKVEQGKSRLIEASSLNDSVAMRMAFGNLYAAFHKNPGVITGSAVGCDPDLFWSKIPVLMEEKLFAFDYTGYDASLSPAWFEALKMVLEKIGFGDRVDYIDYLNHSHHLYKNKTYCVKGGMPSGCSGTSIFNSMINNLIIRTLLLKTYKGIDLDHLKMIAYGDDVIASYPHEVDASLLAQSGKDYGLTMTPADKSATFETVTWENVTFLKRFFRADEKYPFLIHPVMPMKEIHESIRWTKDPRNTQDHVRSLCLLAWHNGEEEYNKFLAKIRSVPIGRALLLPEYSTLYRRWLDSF
MenB inh: M. tuberculosis MenB inhibitors, primary screen, biochemical, absorbance | MenB enzyme assay, absorbance read-out | 100,000 tested, 0.43% active | inhibition, % (concentration not given with the values) | 1,4-dihydroxy-2-naphthoyl-CoA synthase (Mycobacterium tuberculosis (strain ATCC 25618 / …; in the data active = inhibition above about 21%, passing the limit was not always enough
A number is an active result; n = inactive; x = not tested or not shown. This is a sample that favours compounds with a hit; in the whole collection about 1.5% have one here.

SMILES | AID504770 | MbtI inh | Polio RdRp inh | MenB inh
Cc1ccc(/C=C2/C=CC(=O)O2)o1 | n | x | 81 | n
CCN(CC)CCC(=O)c1ccc(F)cc1 | n | x | n | n
CC(=O)c1c(CC(=O)O)[nH]n(-c2nc3ccccc3s2)c1=O | n | 59.7 | n | n
C=CCn1c(=O)[nH]c2nc3cc(N=CN(C)C)c(C)cc3nc2c1=O | n | n | n | n
O=c1c2ccccc2nc2ccccn12 | n | n | n | n
COc1ccc(CCn2c(C)cc(C(=O)CN3CCOCC3)c2C)cc1 | n | n | n | n
CS(=O)(=O)N(CC(O)Cn1cc(/C=N/O)c2ccccc21)c1ccc(Cl)cc1 (stereo not given) | n | n | x | n
O=C(CS(=O)(=O)Cc1ccccc1)Nc1ccccn1 | n | n | n | 36
CC(C)C(C(=O)O)N1C(=O)/C(=C/c2ccccn2)SC1=S (stereo not given) | n | n | n | n
C=CS(=O)(=O)C(C)CC(N)=O (stereo not given) | n | n | n | n
CC(=C1C(=O)c2ccccc2C1=O)N1CCc2ccccc2C1 | n | n | 89 | n
O=C(CCCN1C(=O)c2ccccc2C1=O)NC1=NCCS1 | n | n | n | n
CC1COc2c(N3CCN(C)CC3)c(F)cc3c(=O)c(C(=O)N4CCN(c5ncccn5)CC4)cn1c23 (stereo not given) | n | n | n | n
O=C(NC(=O)C(F)(F)F)NC1CCCC1 | n | n | n | n
CN1CCN(S(=O)(=O)c2ccc3oc(=O)c4ncn(C)c4c3c2)CC1 | -2.35 | n | n | n
Cc1ccc(-c2n[nH]c(=S)n2CCC(=O)O)cc1 | n | n | n | n
CN(C)Cc1ccccc1CN | -3.7 | n | n | n
CCc1ccc2c(c1)S(=O)(=O)C(C(F)(F)F)CO2 (stereo not given) | n | x | 84.0 | n
COc1ccc(NC(=O)CC2SC(=Nc3ccccc3)N(c3ccccc3)C2=O)cc1 (stereo not given) | n | n | n | n
C=CCN(C)C1CC(=O)N(c2ccc(C)c(Cl)c2)C1=O (stereo not given) | n | 95 | n | n
Cc1ccc(/C=C2\CCCc3ccccc3C2=O)o1 | n | n | n | n
O=C(Nc1nc(-c2ccc3c(c2)OCO3)cs1)c1cc2ccccc2o1 | n | n | x | n
O=C(CCC(=O)c1ccc(Cl)cc1)OC1CCCCC1=O (stereo not given) | n | n | 66 | n
Cc1ccc(O)c(C(=O)c2cnn(-c3nc(C)cc(=O)[nH]3)c2)c1 | n | n | n | n
COC(=O)c1c(NC(=O)/C(C#N)=C/c2ccco2)sc(C)c1C | n | 82.3 | n | n
SMILES | AID504770 | MbtI inh | Polio RdRp inh | MenB inh
COc1ccc(CNC(=O)c2noc(C)c2CN2CCOCC2)cc1 | n | n | n | n
Nc1cc(N)c2cc(-c3ccccc3)oc2c1 | n | n | 87 | n
Cc1cc2ccccc2n1-c1ccc(C(=O)N2CCc3ccccc32)s1 | n | n | n | n
CSc1nc(NC(N)=S)nc(NC(C)C)n1 | n | 87 | n | n
N#Cc1ccccc1CSc1nnnn1-c1ccccc1 | n | n | n | n
N#CC(=S)Nc1ccc(F)cc1 | n | n | 85.0 | n
CCCCN(C)C(=O)C1CCC(CNS(=O)(=O)c2ccc3c(c2)CC(C)N3C(C)=O)CC1 (stereo not given) | x | x | 15.0 | x
C[C@H]1COc2c(N3CCN(C)CC3)c(F)cc3c(=O)c(C(=O)O)cn1c23 | -4.4 | n | n | n
Cc1ccc(/C=C2\CC/C(=C\c3ccc(C)o3)C2=O)o1 | n | 99 | n | n
c1ccc(-c2nc(NC3CCCCC3)s[n+]2-c2ccccc2)cc1 | n | 90.9 | n | x
O=C(OCC(=O)N1CCCC1)c1ccc2c(c1)OCO2 | n | n | n | n
Cc1ccc(C2=NNC(c3cccs3)S2)cc1 (stereo not given) | n | x | 72 | n
CN(C)C(CNCc1ccc(-n2cnc3ccccc32)cc1)c1ccco1 (stereo not given) | n | n | n | 32
O=C1NC(=O)C2C3C=CC(O3)C12 (stereo not given) | -3.5 | n | n | n
CN1CC(C(=O)Nc2ccc(I)cc2)CC1=O (stereo not given) | n | n | n | n
Nc1sc2c(c1C(=O)Nc1ccc(Cl)cc1)CCC2 | n | x | 89 | n
CCCc1cc(=O)[nH]c(SCC(=O)N2CC(=O)Nc3ccccc32)n1 | n | n | n | n
O=S(=O)(NN=Cc1cn(-c2ccccc2)nc1-c1ccco1)c1ccc(Cl)cc1 | n | 90 | n | n
CN(C)CCCNCc1cccn1C | n | n | 85 | n
CCc1ccc(Nc2ncnc3sc4c(c23)CCCC4)cc1 | x | x | n | x
CCOc1ccc2c(c1)[nH]c(=S)n2C | n | 78.5 | n | n
COC(=O)c1c(NC(=O)COc2cc(C)c(Cl)c(C)c2)sc2c1CCCC2 | x | x | 90 | x
N#C/C(=C\c1ccco1)C(=O)Nc1ccccc1 | n | n | n | n
O=C(/C=C/S(=O)(=O)c1ccc(Cl)cc1)c1ccc(F)cc1 | n | 98 | n | n
CN(CC(=O)N1CCCC1=O)Cc1ccccc1 | n | n | n | n
SMILES | AID504770 | MbtI inh | Polio RdRp inh | MenB inh
Cc1nn(-c2ccccc2)c2c1N(C(=O)CCC(=O)Nc1ccccc1Cl)CCS2 | n | n | n | n
CCc1ccc(C(=O)NCc2ccc3c(c2)OCO3)cc1 | n | n | n | n
O=S1(=O)CCC(NC(=S)SCCOc2ccccc2OCCO)C1 (stereo not given) | -2.95 | n | n | n
CCn1c(SCC(=O)Nc2ccc(C)c(C)c2)nnc1-c1nonc1NC(C)=O | x | x | n | x
O=C(Cc1c[nH]c2ccccc12)OCC(=O)c1cc2ccccc2o1 | n | n | n | n
Cc1c(N=Cc2cc(Br)cc(Br)c2O)cccc1C(=O)O | n | n | 88.0 | n
NC1=NC(=Nc2ccccc2)c2ccccc21 | n | n | n | x
Cn1nc(-c2ccc(C(C)(C)C)cc2)cc1N | n | x | x | x
CCC(C)N=C1NC=NC2SC(C3COc4ccccc4O3)=CC12 (stereo not given) | n | n | n | n
COCCCNC(=O)c1cn(CC(C)C)c(=O)c2c1c1ccccc1n2C | x | x | n | x
COc1cccc(N2C(=O)/C(=C/C=C/c3ccco3)C(=O)NC2=S)c1 | n | 101 | n | n
Clc1ccc(OCCn2ccnc2)c(Br)c1 | -2.7 | n | n | n
N/C(Cc1nc2ccccc2[nH]1)=N\O | n | n | n | 44
Cc1ccc(N(CC(=O)Nc2ccccc2C(=O)NCc2ccco2)S(C)(=O)=O)cc1Cl | n | n | 21.0 | n
NC(=O)N1C(=O)C=CC1=O | -8.5 | n | x | n
c1ccc2sc(SN3CCOCC3)nc2c1 | n | 84 | n | n
Cn1c(=O)c2ncnnc2n(C)c1=O | -2.3 | n | 63.0 | n
